From PubChem BioAssay (Tox21)
Values joined by “and” are separate entries in the source; they are usually repeats but may differ in a detail not shown here. Identical values can stand only once. Inconclusive results are not listed. Unmarked numbers belong to inactive results. Active and inactive are the calls of the source. The call rests on the fitted dose curve; in most records, active means well fitted curve in the direction sought with a large enough effect in the repeat runs; inconclusive means weak or mixed curves; inactive means no such curve, though single readings can be large; an effect the other way counts as inactive or inconclusive.

Test system: not listed separately
Test: qHTS assay to identify small molecule antagonists of the retinoid-related orphan receptor gamma (ROR-gamma) signaling pathway - cell viability counter screen (AID 1159520)
Conditions: Tet-on RORgamma CHO cells viability, ATP luminescence, 16 h; series mostly up to 92.4 µM; activity, negative = cytotoxicity: at the top concentration
Procedure, shortened: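 Tet-on ROR gamma CHO cells were given compounds for 2 hr, then doxycycline hyclate at 1 uM final, and incubated 16 hr at 37 C. Viability was measured as ATP content by CellTiter-Glo luminescence.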
Further: nearly all actives have a fitted effect of over 50% in size.
On the % scale 0 is the no-effect control and ±100 the full control effect.

SMILES	activity, negative = cytotoxicity
CSc1cnc(C)cn1	-0.331% [at 240 µM]
CC1=NC(C)OC1C (stereo unspecified)	1.4%
COc1cc(-c2ccc(N=C=O)c(OC)c2)ccc1N=C=O	-0.202% [at 42.5 µM]
Nc1ccccc1O	-5.42%
Cc1cc(O)c(Cl)c(C)c1Cl	-1.92%
CCCCN(CCCC)C(=O)N(CCCC)CCCC	-7.21%
CC(NN)c1ccccc1 (stereo unspecified)	0.565% [at 19 µM]
COC(=O)c1cc(Cl)ccc1OC	2.09% [at 42.5 µM]
C=C(C)C(=O)OCC[N+](C)(C)C	-3.47%
Clc1ccc2cc3ccccc3cc2c1	7.5%

Target: Nuclear receptor ROR-gamma (Homo sapiens) (UniProt P51449)
Test: qHTS assay to identify small molecule antagonists of the retinoid-related orphan receptor gamma (ROR-gamma) signaling pathway (AID 1159521; further: potency means the concentration at half of the fitted maximal effect;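 on activity change, negative = inhibition: CHO cells with doxycycline inducible ROR-gamma driving an RORE luciferase reporter; top concentration of the series differs between compounds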)
Conditions: Tet-on RORgamma CHO cells, RORE-luciferase, 16 h; series mostly up to 92.4 µM; activity change, negative = inhibition: at the top concentration
Procedure, shortened: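 Readout: ONE-Glo luciferase luminescence, 30 min at room temperature. System: Tet-on RORγ CHO, RORE-LUC. Sequence: compound 2 h, doxycycline 1 uM final, 16 h at 37 C.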

SMILES	Potency	activity change, negative = inhibition
[Cl][Au]([Cl])[Cl]	5.45 µM (active)	–
CSc1cnc(C)cn1	–	-10.5% [at 240 µM]
CC1=NC(C)OC1C (stereo unspecified)	–	74.2%
C=CC(=O)OCC(CO)(COCC(COC(=O)C=C)(COC(=O)C=C)COC(=O)C=C)COC(=O)C=C	2.7 µM (active)	–
COc1cc(-c2ccc(N=C=O)c(OC)c2)ccc1N=C=O	–	1.95% [at 42.5 µM]
Oc1c(Cl)cc(Cl)c2cccnc12	11.9 µM (active)	–
Nc1ccccc1O	–	-35.1%
O=C1CCCCCN1SSN1CCCCCC1=O	24.3 µM (active)	–
C=CC(=O)OCC(CO)(COC(=O)C=C)COC(=O)C=C	2.44 µM (active) and 6.86 µM (active)	–
Cc1cc(O)c(Cl)c(C)c1Cl	–	-12%
Oc1ccc(N=Nc2ccccc2)cc1	–	3.32%
O=C(Nc1cccc([N+](=O)[O-])c1)c1cc2ccccc2cc1O	4.33 µM (active)	–
NNc1nc(-c2ccccc2)cs1	–	40.4%
CN(C/C=C/C#CC(C)(C)C)Cc1cccc2ccccc12	–	-8.75% [at 42.5 µM]
CCCCCOc1ccccc1/C(=C\SC)n1ccnc1	13.3 µM (active)	–
C=C(C)C(=O)OCC(O)COc1ccc(C(C)(C)c2ccc(OCC(O)COC(=O)C(=C)C)cc2)cc1 (stereo unspecified)	24.3 µM (active)	–
CCCCCCCC/C=C\CCCCCCCCOCCO	20 µM (active)	–
CC(C)(C)NC(=O)[C@@H]1C[C@@H]2CCCC[C@@H]2CN1C[C@@H](O)[C@H](Cc1ccccc1)NC(=O)[C@H](CC(N)=O)NC(=O)c1ccc2ccccc2n1	55.2 µM (active)	–
CCCCN(CCCC)C(=O)N(CCCC)CCCC	–	-3.78%
CCCCCCCCCCCC(=O)NCCCN(C)C	30.6 µM (active)	–
CC(NN)c1ccccc1 (stereo unspecified)	–	-0.108% [at 19 µM]
CCN(Cc1cccnc1)C(=O)c1cccc(Cl)c1[C@]1(C)C(=O)N(Cc2ccc(OC)cc2OC)c2ccc(Cl)cc21	9.05 µM (active)	–
COC(=O)c1cc(Cl)ccc1OC	–	25.3% [at 42.5 µM]
C=C(C)C(=O)OCC[N+](C)(C)C	–	-27.3%
O=C1c2c(O)ccc(Nc3ccc(CCO)cc3)c2C(=O)c2c([N+](=O)[O-])ccc(O)c21	–	13.7%
Clc1ccc2cc3ccccc3cc2c1	–	23.7%
